{"source": "PubChem BioAssay (EPA / NIEHS)", "key": {"[1]": {"molecular_target": "Norway rat Vesicular Monoamine Transporter (VMAT2), neurotransmitter transporter, Slc18a2 (gene 25549) (UniProt Q01827)", "sequence (Q01827 whole entry, looked up)": "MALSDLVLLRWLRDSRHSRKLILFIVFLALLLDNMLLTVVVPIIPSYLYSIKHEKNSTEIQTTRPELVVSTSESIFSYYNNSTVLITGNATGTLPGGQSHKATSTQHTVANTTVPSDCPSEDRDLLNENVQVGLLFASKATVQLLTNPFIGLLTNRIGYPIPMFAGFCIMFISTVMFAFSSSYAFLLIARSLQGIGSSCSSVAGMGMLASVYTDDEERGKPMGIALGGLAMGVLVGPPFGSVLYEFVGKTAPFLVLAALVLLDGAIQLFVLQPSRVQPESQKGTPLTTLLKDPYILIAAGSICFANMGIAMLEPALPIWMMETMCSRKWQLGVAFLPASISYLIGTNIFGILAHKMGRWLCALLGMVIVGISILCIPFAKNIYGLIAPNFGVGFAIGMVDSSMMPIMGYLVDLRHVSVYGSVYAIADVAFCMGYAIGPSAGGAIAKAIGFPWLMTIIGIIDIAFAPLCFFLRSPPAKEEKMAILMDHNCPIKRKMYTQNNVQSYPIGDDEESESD", "experiment": "NVS_TR_rVMAT2: NovaScreen (NVS) Transporter Assay for Norway rat Vesicular Monoamine Transporter (VMAT2), neurotransmitter transporter (AID 2283376);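 also: actives lower the bound radioligand signal below the DMSO level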", "outline": "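Radioligand displacement binding on rat forebrain tissue preparation, filter-based scintillation read-out 1 hour after dosing. Primary screen in duplicate at 25 uM, then concentration series for actives; loss of signal versus DMSO.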"}, "[2]": {"experiment": "TOX21_p53_BLA_p2_viability: Viability Assessment in the Tox21 HCT-116 p53 Agonism Beta-lactamase Assay, Phase 2 (AID 2283591);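 also: actives lower the ATP signal meaning cytotoxicity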", "outline": "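HCT116 p53-bla cells, 4000/well, dosed after 5 h plating (217-fold dilution of DMSO stocks) and incubated 16 h at 37C. Viability taken as cellular ATP by CellTiter-Glo luminescence after 30 min RT; signal loss marks cytotoxicity.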"}, "[3]": {"experiment": "TOX21_p53_BLA_p3_viability: Viability Assessment in the Tox21 HCT-116 p53 Agonism Beta-lactamase Assay, Phase 3 (AID 2283593);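 also: cells exposed to compound for 16 h before reading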", "outline": "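HCT116 cells, 4000/well, dosed 5 h after plating by pin transfer (217-fold dilution from DMSO stock) and incubated 16 h at 37C, 5% CO2. Viability read as ATP luminescence with CellTiter-Glo after 30 min at room temperature.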"}, "[4]": {"experiment": "TOX21_p53_BLA_p4_viability: Viability Assessment in the Tox21 HCT-116 p53 Agonism Beta-lactamase Assay, Phase 4 (AID 2283597);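 also: hits lower the luminescence signal meaning cytotoxicity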", "outline": "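Cells plated, 5 h pre-incubation; DMSO compounds pinned (217-fold dilution); 16 h, 37C/5% CO2; CCF4-AM 2 h RT; CellTiter-Glo 30 min RT; luminescence read.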"}, "[5]": {"experiment": "TOX21_p53_BLA_p5_viability: Viability Assessment in the Tox21 HCT-116 p53 Agonism Beta-lactamase Assay, Phase 5 (AID 2283600)", "outline": "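4000 cells/well; 5 h pre-incubation; DMSO compounds pin-transferred, 217-fold dilution; 16 h, 37C/5% CO2; CCF4-AM 2 h RT; CellTiter-Glo 30 min RT; luminescence.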"}, "[6]": {"experiment": "CCTE_Shafer_MEA_dev_firing_rate_mean: CCTE's Neural Network Formation Assay for Mean Firing Rate, Shafer Lab (AID 2284031; active = hit-call score of the fitted dose curve at least 0.9, where 1 is the maximum; inactive = score below 0.9)", "outline": "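Developing rat cortical networks on MEA plates undergo 12-day compound exposure. Firing frequency, averaged across active electrodes, is integrated as area under the curve over four recording days, referenced to DMSO.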"}, "[7]": {"experiment": "CCTE_Shafer_MEA_dev_per_burst_spike_percent: CCTE's Neural Network Formation Assay for Percent of Spikes in a Burst, Shafer Lab (AID 2284032; active = hit-call score of the fitted dose curve at least 0.9, where 1 is the maximum; inactive = score below 0.9)", "outline": "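Rat primary cortical neurons on 16-electrode MEA wells, dosed from plating day 0 for 12 days with renewal on DIV 5 and 9; spikes-in-bursts percentage averaged over bursting electrodes, collapsed as AUC across days 5, 7, 9, 12; loss direction versus DMSO.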"}, "[8]": {"experiment": "CCTE_Shafer_MEA_dev_burst_rate: CCTE's Neural Network Formation Assay for Burst Rate, Shafer Lab (AID 2284042; active = hit-call score of the fitted dose curve at least 0.9, where 1 is the maximum; inactive = score below 0.9)", "outline": "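Primary rat cortical neurons on PEI-coated 48-well MEA plates (laminin added with cells at plating) (16 electrodes/well), exposed from plating to day 12, dosing renewed at DIV 5 and 9. Burst rate averaged over active electrodes, recorded DIV 5, 7, 9, 12, summarized as AUC; loss versus DMSO.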"}, "[9]": {"experiment": "CCTE_Shafer_MEA_dev_bursting_electrodes_number: CCTE's Neural Network Formation Assay for Number of Bursting Electrodes, Shafer Lab (AID 2284043)", "outline": "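Primary rat cortical neurons plated on 16-electrode MEA wells, exposed from day 0 with compound renewed at DIV 5 and 9. Electrodes bursting ≥1 burst per 2 min counted on days 5, 7, 9 and 12; trapezoidal AUC across days, fitted for loss versus DMSO.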"}, "[10]": {"experiment": "CCTE_Shafer_MEA_dev_per_burst_interspike_interval: CCTE's Neural Network Formation Assay for Burst Interspike Interval, Shafer Lab (AID 2284044; active = hit-call score of the fitted dose curve at least 0.9, where 1 is the maximum; inactive = score below 0.9)", "outline": "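Neurons from rat cortex plated onto PEI-coated MEA wells with laminin […] at 1.5 x 10^5 cells/well, then treated from day 0. Media and compound fully replaced on DIV 5 and 9. Extracellular spontaneous firing recorded four times; interspike interval per burst summarised as AUC.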"}, "[11]": {"experiment": "CCTE_Shafer_MEA_dev_burst_duration_mean: CCTE's Neural Network Formation Assay for Mean Burst Duration, Shafer Lab (AID 2284045; active = hit-call score of the fitted dose curve at least 0.9, where 1 is the maximum; inactive = score below 0.9)", "outline": "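Primary rat cortical neurons on 48-well 16-electrode MEA plates, exposed from day 0 with renewal at DIV 5 and 9; spontaneous activity recorded on days 5, 7, 9, 12. Well-mean burst duration across bursting electrodes, collapsed as trapezoidal AUC; DMSO baseline.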"}, "[12]": {"experiment": "CCTE_Shafer_MEA_dev_interburst_interval_mean: CCTE's Neural Network Formation Assay for Mean Interburst Interval, Shafer Lab (AID 2284046; active = hit-call score of the fitted dose curve at least 0.9, where 1 is the maximum; inactive = score below 0.9)", "outline": "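Recordings on days 5, 7, 9 and 12 give well-mean interburst interval across actively bursting electrodes, summarized as area under the curve. Cultures: rat cortical neurons, continuous exposure from day 0, compound renewed at feeds; decrease analyzed versus DMSO.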"}, "[13]": {"experiment": "CCTE_Shafer_MEA_dev_network_spike_number: CCTE's Neural Network Formation Assay for Number of Network Spikes, Shafer Lab (AID 2284048; active = hit-call score of the fitted dose curve at least 0.9, where 1 is the maximum; inactive = score below 0.9)", "outline": "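Primary rat cortical neurons on PEI/laminin 48-well MEA plates, dosed from plating day 0 for 12 days, renewed at DIV 5 and 9. Network spike counts recorded DIV 5, 7, 9, 12, collapsed as trapezoidal AUC; DMSO baseline.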"}, "[14]": {"experiment": "CCTE_Shafer_MEA_dev_network_spike_peak: CCTE's Neural Network Formation Assay for Mean Number of Electrodes in Network Spike, Shafer Lab (AID 2284049; active = hit-call score of the fitted dose curve at least 0.9, where 1 is the maximum; inactive = score below 0.9)", "outline": "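Network-spike peak electrode count from recordings on days 5, 7, 9 and 12 was combined as trapezoidal area under the curve. Rat cortical cultures were treated continuously from plating, with compound renewed at each feed (DIV 5, 9); fits versus DMSO.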"}, "[15]": {"experiment": "CCTE_Shafer_MEA_dev_spike_duration_mean: CCTE's Neural Network Formation Assay for Mean Spike Duration, Shafer Lab (AID 2284051; active = hit-call score of the fitted dose curve at least 0.9, where 1 is the maximum; inactive = score below 0.9)", "outline": "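Primary rat cortical neurons on 16-electrode MEA wells (PEI-coated, laminin in plating drop), exposed from plating through DIV 12 with compound renewed at DIV 5 and 9. Mean network-spike duration recorded DIV 5, 7, 9, 12; trapezoidal AUC across days, DMSO baseline.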"}, "[16]": {"experiment": "CCTE_Shafer_MEA_dev_network_spike_duration_std: CCTE's Neural Network Formation Assay for Standard Deviation of Network Spike Duration, Shafer Lab (AID 2284052; active = hit-call score of the fitted dose curve at least 0.9, where 1 is the maximum; inactive = score below 0.9)", "outline": "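Primary rat cortical neurons on PEI-coated 16-electrode MEA wells, exposed from plating day 0 through day 12 with compound renewed at DIV 5 and 9. Network spike duration SD recorded on days 5, 7, 9, 12, collapsed as trapezoidal AUC; loss-of-signal fit versus DMSO.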"}, "[17]": {"experiment": "CCTE_Shafer_MEA_dev_per_network_spike_spike_number_mean: CCTE's Neural Network Formation Assay for Mean Number of Spikes in a Network Spike, Shafer Lab (AID 2284053; active = hit-call score of the fitted dose curve at least 0.9, where 1 is the maximum; inactive = score below 0.9)", "outline": "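Primary rat cortical neurons on 48-well, 16-electrode MEA plates were exposed from plating to DIV 12, with dosing renewed on DIV 5 and 9. Spikes per network spike (0.05 s peak window) were recorded on DIV 5, 7, 9 and 12 and collapsed as trapezoidal AUC versus DMSO.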"}, "[18]": {"experiment": "CCTE_Shafer_MEA_dev_per_network_spike_spike_percent: CCTE's Neural Network Formation Assay for Percent of Spikes in a Network Spike, Shafer Lab (AID 2284054; active = hit-call score of the fitted dose curve at least 0.9, where 1 is the maximum; inactive = score below 0.9)", "outline": "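Rat primary cortical neurons were grown on 48-well MEA plates (16 electrodes/well), exposed from plating day 0 through day 12, with treatment renewed on DIV 5 and 9. Percent of spikes within 0.05 s network-spike peaks was measured, summarised as AUC across days 5, 7, 9, 12.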"}, "[19]": {"experiment": "CCTE_Shafer_MEA_dev_LDH: CCTE's Lactate Dehydrogenase Assay for Cytotoxicity in the Neural Network Formation Assay, Shafer Lab (AID 2284068)", "outline": "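Primary rat cortical neurons were plated on PEI/laminin MEA plates and exposed from day 0 for twelve days, with compound renewed at DIV 5 and 9. Cytotoxicity was determined by spectrophotometric LDH assay relative to DMSO.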"}, "[20]": {"experiment": "CCTE_Shafer_MEA_dev_AB: CCTE's Alamar Blue Assay for Cytotoxicity in the Neural Network Formation Assay, Shafer Lab (AID 2284083)", "outline": "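Primary rat cortical neurons on PEI-coated 48-well MEA plates, 1.5 x 10^5 cells/well in laminin drop; compound exposure from day 0 of plating for twelve days, renewed at medium changes on DIV 5 and 9. Viability read as resazurin reduction by fluorescence, relative to DMSO.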"}, "[21]": {"experiment": "CCTE_Shafer_MEA_dev_mutual_information_norm: CCTE's Neural Network Formation Assay for Mutual Information Normalization, Shafer Lab (AID 2284091; active = hit-call score of the fitted dose curve at least 0.9, where 1 is the maximum; inactive = score below 0.9)", "outline": "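Primary rat cortical neurons on PEI-coated 48-well MEA plates, 1.5 x 10^5 cells/well, exposed from day 0 through day 12 with re-dosing at DIV 5 and 9. Mutual information between electrodes recorded days 5, 7, 9, 12; trapezoidal AUC, loss-of-signal fit versus DMSO.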"}, "[22]": {"experiment": "CCTE_Shafer_MEA_dev_correlation_coefficient_mean: CCTE's Neural Network Formation Assay for Mean Correlation Coefficient, Shafer Lab (AID 2284093; active = hit-call score of the fitted dose curve at least 0.9, where 1 is the maximum; inactive = score below 0.9)", "outline": "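Spontaneous activity recorded on days 5, 7, 9 and 12 post-plating; pairwise spike correlations are averaged across active electrodes and collapsed to an area-under-curve. Rat cortical cultures are dosed from plating through 12 days, with compound renewed at media changes.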"}}, "note": "Results filed as inconclusive are left out. Where a structure was tested more than once in an assay, its records may differ in their call. Activity calls are given as the source filed them. The calls were made as follows, unless noted: active = hit-call score of the fitted dose curve at least 0.9, where 1 is the maximum; inconclusive = response in the unintended direction; inactive = score below 0.9.", "data": [{"compound": "CCCCCCCCCCCCCCCC[N+](C)(C)CC", "values": [{"measurement": "outcome", "setting": "[1]", "result": "inactive"}]}, {"compound": "O=C=NC1CCC(CC2CCC(N=C=O)CC2)CC1", "note": "(stereo not drawn)", "values": [{"measurement": "AC50", "setting": "[1]", "result": "9.03 µM (active)"}]}, {"compound": "CCOP(=O)(O)OCC", "note": "(tested in a mixture with another compound)", "values": [{"measurement": "AC50", "setting": "[2]", "result": "72.3 µM (active)"}, {"measurement": "outcome", "setting": "[2]", "result": "inactive"}, {"measurement": "AC50", "setting": "[3]", "result": "28.7 µM (active)"}, {"measurement": "outcome", "setting": "[3]", "result": "inactive"}, {"measurement": "AC50", "setting": "[4]", "result": "83 µM (active)"}, {"measurement": "AC50", "setting": "[5]", "result": "85.2 µM (active)"}, {"measurement": "outcome", "setting": "[5]", "result": "inactive"}, {"measurement": "outcome", "setting": "[6]", "result": "inactive"}, {"measurement": "outcome", "setting": "[7]", "result": "inactive"}, {"measurement": "outcome", "setting": "[8]", "result": "inactive"}, {"measurement": "outcome", "setting": "[9]", "result": "inactive"}, {"measurement": "outcome", "setting": "[10]", "result": "inactive"}, {"measurement": "outcome", "setting": "[11]", "result": "inactive"}, {"measurement": "outcome", "setting": "[12]", "result": "inactive"}, {"measurement": "outcome", "setting": "[13]", "result": "inactive"}, {"measurement": "outcome", "setting": "[14]", "result": "inactive"}, {"measurement": "outcome", "setting": "[15]", "result": "inactive"}, {"measurement": "outcome", "setting": "[16]", "result": "inactive"}, {"measurement": "outcome", "setting": "[17]", "result": "inactive"}, {"measurement": "outcome", "setting": "[18]", "result": "inactive"}, {"measurement": "outcome", "setting": "[19]", "result": "inactive"}, {"measurement": "outcome", "setting": "[20]", "result": "inactive"}, {"measurement": "outcome", "setting": "[21]", "result": "inactive"}, {"measurement": "outcome", "setting": "[22]", "result": "inactive"}]}, {"compound": "CC(CC(C#N)(c1ccccc1)c1ccccc1)N(C)C", "note": "(stereo not drawn)", "values": [{"measurement": "outcome", "setting": "[2]", "result": "inactive"}]}, {"compound": "COc1cccc(O)c1", "values": [{"measurement": "outcome", "setting": "[1]", "result": "inactive"}]}]}
